From PubChem BioAssay (NCATS) come the findings set out here.

Where “and” joins values, the source holds several entries; their conditions need not be identical. Equal values may be shown once. Values without a mark were called inactive. Records with an inconclusive call do not appear. Calls of active or inactive are those of the source. Unless noted, the call rests on the fitted dose curve. A value given as a limit tells only on which side of the number the result lay.

Assay [1] in a line: Cell Viability - BJ (AID 421).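 Further: potency means the concentration at half of the fitted maximal effect; cells exposed to compound for 40 hours at 37 °C before readout.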 The note with it: BJ fibroblast viability, qHTS. In a few lines: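 Quantitative HTS: ATP depletion in BJ cells after 40 hr compound exposure in complete culture medium, detected with CellTiter-Glo; AC50 from standard Hill fits.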
The nature of assay [2]: Cell Viability - Hek293 (AID 427;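 active means compounds whose dose-response curve shows a full or clear partial loss of cell viability, called from curve shape rather than a numeric limit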;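 further: potency means the concentration at half of the fitted maximal effect; cells exposed to compound for 40 hours at 37 °C before reading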). The note with it: qHTS. In a few lines: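 AC50 values derive from Hill-modelled concentration-response of ATP-based luminescence, normalized between DMSO-only and 100 uM tamoxifen controls. Cells were exposed in complete culture medium for 40 hr at 37 °C before detection.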
A short description of assay [3]: Cell Viability - HepG2 (AID 433).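 Further: potency means the concentration at half of the fitted maximal effect; potency for ATP loss meaning cytotoxicity.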 The note with it: qHTS. A digest of the protocol:
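In this qHTS format, a 40 h, 37 °C compound incubation of HepG2 cells in complete medium precedes a 20 min CellTiter-Glo step at room temperature. Tamoxifen and doxorubicin serve as positive controls; Hill-equation fits yield AC50.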
Background: In qHTS, concentration-response curves come from the screen itself.

Assay [4] can be described thus: Cell Viability - MRC5 (AID 434).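 Further: potency means the concentration at half of the fitted maximal effect; potency reflects cytotoxicity seen as loss of intracellular ATP.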 The note with it: MRC5 lung fibroblast viability, qHTS. In a few lines:
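ATP luminescence read-out (CellTiter-Glo, 20 min RT) after 40 hr, 37 °C compound exposure of 1500 MRC5 cells/well. Data normalized to DMSO (basal) and 100 uM tamoxifen (100% inhibition); AC50 from standard Hill equation.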

Assay [5] deals with Mitogen-activated protein kinase 10 (Mus musculus) (UniProt Q61831). The experiment in a line: JNK3 AlphaScreen Assay (AID 530; active means well fitted curve in either direction with a large enough effect, not every such curve was filed as active;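 further: kinase came from lysate of stimulated human HepG2 cells; signal reports phosphorylation of biotinylated GST-cJun 1-79 at Ser73 with 10 µM ATP; on the % scale 0 is the no-effect control and ±100 the full control effect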). The note with it: JNK3 lysate, c-Jun phosphorylation; series mostly up to 25.6 µM. In a few lines:
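Activity was read by AlphaScreen after JNK3-containing HepG2 lysate (cytokine pre-activated) phosphorylated biotinylated GST-cJun with 10 uM ATP at room temperature. Phospho-Ser73 cJun antibody with Protein-A acceptor beads provided detection.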
(Bead proximity is the source of the signal in Alpha formats.)

Assay [6] is described as follows: Cell Viability - N2a (AID 540; active means well fitted curve in the direction sought with a large enough effect; an effect the other way counts as inactive or inconclusive;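 further: plate controls were DMSO alone for no effect and tamoxifen control for full effect; nearly all actives have a fitted effect of over 45% in size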). The note with it: N2a mouse neuroblastoma cell viability; activity change, negative = cytotoxicity: at 92.2 µM (top of the series). A digest of the protocol: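 Cytotoxicity was scored as loss of cellular ATP in N2a cells, a mouse neuroblastoma line. Compounds are applied in a qHTS concentration series for 40 hr at 37 °C.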
Assay [7] in a line: Cell Viability - NIH 3T3 (AID 541; active means well fitted curve in the direction sought with a large enough effect; an effect the other way counts as inactive or inconclusive;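 further: plate controls were DMSO alone for no effect and tamoxifen positive control for full effect; nearly all actives have a fitted effect of over 25% in size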). The note with it: NIH 3T3 cell viability, qHTS; activity change, negative = cytotoxicity: at 92.2 µM (top of the series). A digest of the protocol: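 Cells seeded at 1000/well, rested 5 hr at 37 °C, then dosed and incubated 40 hr at 37 °C. CellTiter-Glo added, 20 min room temperature, luminescence read. AC50 by Hill fit.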
Assay [8] can be described thus: Cell Viability - HUV-EC-C (AID 542; active means well fitted curve in the direction sought with a large enough effect; an effect the other way counts as inactive or inconclusive; further: on the % scale 0 is the no-effect control and ±100 the full control effect; nearly all actives have a fitted effect of over 35% in size). The note with it: HUV-EC-C endothelial cell viability, qHTS; series mostly up to 92.2 µM. A digest of the protocol:
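Cells were seeded at 1000 per well and incubated 5 hr at 37 °C before compound addition. After 40 hr at 37 °C, CellTiter-Glo reagent was added for 20 min and luminescence read. AC50 values came from Hill-equation modelling.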

Assay [9] in a line: Cell Viability - H-4-II-E (AID 543; active means well fitted curve in the direction sought with a large enough effect; an effect the other way counts as inactive or inconclusive; further: nearly all actives have a fitted effect of over 35% in size; further: potency means the concentration at half of the fitted maximal effect). The note with it: H-4-II-E rat hepatoma viability; series mostly up to 92.2 µM. A digest of the protocol:
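Cells seeded at 1500 per well and rested 5 hr; compounds added; 40 hr incubation at 37 °C; CellTiter-Glo added, 20 min at room temperature; luminescence read. Hill-equation fits gave AC50.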

Assay [10] in a line: Cell Viability - SH-SY5Y (AID 544; active means well fitted curve in the direction sought with a large enough effect; an effect the other way counts as inactive or inconclusive; further: nearly all actives have a fitted effect of over 55% in size; further: potency means the concentration at half of the fitted maximal effect;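 on viability change, negative = cytotoxic: 0% = DMSO alone and -100% = 100 µM tamoxifen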). The note with it: SH-SY5Y neuroblastoma cell viability; viability change, negative = cytotoxic: at 92.2 µM (top of the series). A digest of the protocol: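 Cells were plated at 1500 per well and allowed 5 hr at 37 °C. Compounds were added across a concentration range and incubated 40 hr at 37 °C. CellTiter-Glo was added for 20 min at room temperature before luminescence reading.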

Assay [11] is described as follows: AP1 Signaling Pathway (AID 357; active means well fitted curve in either direction with a large enough effect, not every such curve was filed as active;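 further: ME-180 reporter cells stimulated with EGF at its EC50 level; on the % scale 0 is the no-effect control and ±100 the full control effect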). The note with it: ME-180 AP-1-bla reporter, EGF-induced, beta-lactamase ratio, 5 h; at 17.2 µM (top of the series). A digest of the protocol:
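Read-out was the 460nm/530nm emission ratio (excitation 405nm) after CCF4 loading for 2.5 hours at room temperature. Cells carried an AP-1-driven beta-lactamase reporter, were stimulated with EC50 EGF plus compound for 5 hours, and AC50 values came from titrations.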

For assay [12], the target named is Glucocorticoid receptor (Homo sapiens) (UniProt P04150). As to the kind of experiment: GR-GFP Redistribution (AID 450;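 active means compounds whose dose series gives a full or clear partial fitted curve of increased nuclear translocation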; further: potency means the concentration at half of the fitted maximal effect). The note with it: U2OS GR-GFP nuclear translocation, laser cytometry, 2 h.
Assay [13] can be described thus: Cell Viability - Jurkat (AID 426;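 active means dose-dependent loss of cell ATP signal giving a full or clear fitted curve, ranked by lower potency value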; further: potency means the concentration at half of the fitted maximal effect). The note with it: qHTS. A digest of the protocol: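 Cells of the human T-cell leukemia line Jurkat (E6-1) are seeded at 5000 per well, treated with compound across a concentration range for 40 hours at 37 °C, then lysed with CellTiter-Glo; luminescence reports ATP.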
A short description of assay [14]: Cell Viability - SK-N-SH (AID 435).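 Further: potency means the concentration at half of the fitted maximal effect; compound exposure lasted 40 h at 37 °C.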 The note with it: SK-N-SH neuroblastoma cell viability qHTS. In a few lines: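 Human neuroblastoma line, 40 h exposure at 37 °C, ATP quantified via luciferase luminescence; DMSO and 100 uM tamoxifen define 0 and 100% inhibition for AC50 fitting.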
A short description of assay [15]: Cell Viability - Renal Proximal Tubule (AID 545; active means well fitted curve in the direction sought with a large enough effect; an effect the other way counts as inactive or inconclusive;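 further: 0% = DMSO only and -100% = 100 µM tamoxifen; nearly all actives have a fitted effect of over 40% in size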). The note with it: renal proximal tubule cells viability, primary cells of rat origin; activity change, negative = cytotoxicity: at 91.7 µM (top of the series). A digest of the protocol: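 In this qHTS format, normal rat kidney-derived proximal tubule cells in complete culture medium receive compound titrations, then sit 40 hours at 37 °C before luciferase-based ATP quantitation; potency is reported as AC50 from concentration-response curves.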

Assay [16] concerns the target Cytochrome P450 1A2 (Homo sapiens) (UniProt P05177). The experiment in a line: p450-cyp1a2 (AID 410).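 Further: -100% = full effect of reference inhibitor.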 The note with it: recombinant CYP1A2, luciferin-ME demethylation, luminescence; series mostly up to 25.6 µM. A digest of the protocol:
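O-Demethylation of luciferin 6' methyl ether by human CYP1A2 is monitored as luciferase luminescence. Substrate sits at Km (100uM); enzyme is 20nM. Values are scaled to 57 uM furafylline as maximal inhibition.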

A short description of assay [17]: Stat Signaling Pathway (AID 446; active means well fitted curve in either direction with a large enough effect, not every such curve was filed as active;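 further: ME-180 cervical cancer cells given 40 pM IL-6 alongside compound; SIE-controlled beta-lactamase reporter measured as 460/530 nm FRET emission ratio; on the % scale 0 is the no-effect control and ±100 the full control effect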). The note with it: ME-180 (cervical carcinoma) SIE beta-lactamase reporter, IL-6 stimulated, 5 h. A digest of the protocol: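 Overnight-plated ME-180 cells bearing a STAT Inducible Element beta-lactamase reporter; 5 h co-exposure to compound and 40 pM IL-6; values normalized to 300 pM IL-6 and 125 nM JAK inhibitor controls.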
Assay [18] concerns the target Glucocorticoid receptor (Homo sapiens) (UniProt P04150). As to the kind of experiment: GR-EFC Redistribution (AID 451). Further: potency means the concentration at half of the fitted maximal effect. The note with it: CHO-K1 GR-EFC translocation, beta-gal luminescence, 2 h. In a few lines: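 CHO-K1 cells expressing nuclear EA and GR-ED fragments of b-gal; compounds titrated up to 46 uM final, 2 h at 37 C. GR nuclear translocation read as complemented b-gal luminescence after 1 h RT detection.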

A short description of assay [19]: NFAT Signaling Pathway (AID 444; active means well fitted curve in either direction with a large enough effect, not every such curve was filed as active;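 further: carbachol stimulus at about its EC50 of 1 µM final; on the % scale 0 is the no-effect control and ±100 the full control effect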). The note with it: Jurkat NFAT-bla M1, carbachol, beta-lactamase ratio, 5 h; at 17.2 µM (top of the series). In a few lines: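 Jurkat cells with NFAT-driven β-lactamase reporter and co-expressed M1 receptor, stimulated with carbachol (final 1 uM, ~EC50), compound titration, 5 h at 37 °C. CCF4 loaded 1 h at RT; 460/530 nm ratio gave %activity and AC50.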

Chain of Glucocorticoid receptor (Homo sapiens) (P04150 whole entry, looked up, the tested form may be a part): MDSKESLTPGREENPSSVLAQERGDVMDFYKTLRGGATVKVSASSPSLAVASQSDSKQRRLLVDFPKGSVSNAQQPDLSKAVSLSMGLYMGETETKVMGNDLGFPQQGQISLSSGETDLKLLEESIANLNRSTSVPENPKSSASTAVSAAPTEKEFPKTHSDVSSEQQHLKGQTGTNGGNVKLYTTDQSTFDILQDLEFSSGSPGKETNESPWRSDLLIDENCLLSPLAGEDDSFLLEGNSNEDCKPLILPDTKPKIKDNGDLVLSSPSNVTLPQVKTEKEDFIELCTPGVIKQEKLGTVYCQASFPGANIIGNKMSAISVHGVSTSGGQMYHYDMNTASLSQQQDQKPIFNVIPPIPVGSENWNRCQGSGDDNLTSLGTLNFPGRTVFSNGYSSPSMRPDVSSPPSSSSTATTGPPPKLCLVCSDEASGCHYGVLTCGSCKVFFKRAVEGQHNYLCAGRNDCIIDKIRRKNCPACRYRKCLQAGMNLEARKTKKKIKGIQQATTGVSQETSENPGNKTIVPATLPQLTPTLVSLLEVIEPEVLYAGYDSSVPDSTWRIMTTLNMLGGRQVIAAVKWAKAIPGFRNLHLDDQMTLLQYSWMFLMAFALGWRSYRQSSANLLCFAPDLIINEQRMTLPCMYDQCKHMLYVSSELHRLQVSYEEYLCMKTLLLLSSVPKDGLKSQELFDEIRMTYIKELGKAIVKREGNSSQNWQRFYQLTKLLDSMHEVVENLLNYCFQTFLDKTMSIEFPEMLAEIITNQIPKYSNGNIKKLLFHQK
Chain of Cytochrome P450 1A2 (Homo sapiens) (P05177 whole entry, looked up): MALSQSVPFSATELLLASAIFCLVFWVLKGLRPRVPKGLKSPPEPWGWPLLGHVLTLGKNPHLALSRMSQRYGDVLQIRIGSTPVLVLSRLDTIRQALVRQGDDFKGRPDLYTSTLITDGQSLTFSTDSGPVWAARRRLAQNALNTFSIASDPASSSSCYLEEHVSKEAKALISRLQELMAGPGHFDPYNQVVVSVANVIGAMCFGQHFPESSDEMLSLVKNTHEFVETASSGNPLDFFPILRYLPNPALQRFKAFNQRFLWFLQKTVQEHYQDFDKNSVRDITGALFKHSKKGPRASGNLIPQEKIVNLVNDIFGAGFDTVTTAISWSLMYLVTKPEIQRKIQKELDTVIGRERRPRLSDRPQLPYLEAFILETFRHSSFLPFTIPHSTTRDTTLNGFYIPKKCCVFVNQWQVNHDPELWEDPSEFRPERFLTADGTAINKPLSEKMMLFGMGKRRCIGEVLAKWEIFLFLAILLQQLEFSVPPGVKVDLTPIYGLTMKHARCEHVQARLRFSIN

On to `COC1=CC(=O)C[C@@H](C)[C@]12Oc1c(Cl)c(OC)cc(OC)c1C2=O`, for which the Potency was > 92 µM in assay [1]; > 92 µM in assay [2]; > 92 µM in assay [3]; > 92 µM in [4]; 25.1 µM (active) in assay [9]; 25.1 µM (active) in assay [10]. The molecule was classed as inactive in assay [5]. Further, the Potency result in assay [6], in [7] and in assay [8] was “inactive” each time.

As to `CCCCC(=O)O[C@]1(C(=O)CO)CC[C@H]2[C@@H]3CCC4=CC(=O)CC[C@]4(C)[C@H]3[C@@H](O)C[C@@]21C`, the activity change, negative = inhibition in assay [11] was 5.88%. Besides, the Potency in assay [12] is 0.000459 µM (active).

With `O=c1ccc2ccccc2o1`, the Potency in [1], in [13], in [2], in assay [3], in [4] and in assay [14] was > 92 µM throughout. The call in assay [5] was inactive. Also, the Potency entry in assay [6], in assay [7], in [8], in [9] and in [10] was “inactive” each time. Besides, in [15], the activity change, negative = cytotoxicity was -6.1%.

`Nc1ccc(C(=O)O)cc1`: the Potency in [1], in [13], in assay [2], in assay [3], in assay [4] and in [14] was > 92 µM each time. Also, in [5], the molecule was classed as inactive. In addition, the Potency entry in assay [6], in assay [7], in assay [8], in assay [9] and in assay [10] was “inactive” in each case. Further, the activity change, negative = cytotoxicity in [15] was -7.22%.

Take `CN1[C@@H]2CC[C@H]1CC(OC(=O)c1c[nH]c3ccccc13)C2` (some centres not stated): the Potency result in [16] is “inactive”. The activity, negative = inhibition in assay [17] (at 38 µM (top of the series)) is -14.5%. Also, the result in [5] was inactive.

`CN=C(NC#N)NCCSCc1csc(N=C(N)N)n1`: the Potency in [12] and in assay [18] was > 46 µM in each case.

Regarding `Oc1c(I)cc(I)c2cccnc12`, the Potency in [12] is > 20.6 µM.

As for `COc1ccc(CCN2CCC(Nc3nc4ccccc4n3Cc3ccc(F)cc3)CC2)cc1`, in assay [11], the activity change, negative = inhibition is -6.26% and 6.64%. Besides, the Potency in [12] and in assay [18] was > 20.6 µM each time. Further, the outcome in assay [5] was inactive.

Regarding `CC/C(=C(/CC)c1ccc(O)cc1)c1ccc(O)cc1`, the Potency is > 92 µM in assay [1]; 21.5 µM (active) in assay [13]; > 92 µM in assay [3]; > 92 µM in assay [4]; 31.6 µM (active) in [10]. Moreover, the outcome in assay [5] was inactive. Further, the activity change, negative = cytotoxicity in assay [6] is -83.5% (active).

Consider `O=C(O)CCCCC(=O)O`, for which the Potency in assay [1], in assay [13], in assay [2], in [3], in [4] and in assay [14] was > 92 µM throughout. For the same molecule, the outcome in assay [5] was inactive. Moreover, the Potency result in assay [6], in assay [7], in [8], in assay [9] and in assay [10] was “inactive” in each case. Also, the activity change, negative = cytotoxicity in assay [15] is 1.76%.

On to `CCCCCCc1ccc(O)cc1O`, for which the Potency in assay [1], in [13], in assay [2], in assay [3], in assay [4] and in assay [14] was > 92 µM in each case. The molecule was called inactive in [5]. Besides, the Potency entry in assay [8], in [9] and in [10] was “inactive” each time. The activity change, negative = cytotoxicity in assay [15] is -9.26%.

Turning to `O=C1OC(c2ccc(O)cc2)(c2ccc(O)cc2)c2ccccc21`, the Potency in assay [1], in assay [2], in [3], in assay [4] and in assay [14] was > 92 µM in each case. In [19], the activity change, negative = inhibition was -4.2%. Also, in [17] (at 17.2 µM (top of the series)), the activity, negative = inhibition is -16.8%. Moreover, the result in assay [5] was inactive. Besides, the Potency entry in assay [6], in [7] and in assay [9] was “inactive” in each case.

On to `CC(C)(Oc1ccc(Cl)cc1)C(=O)O`, for which the activity change, negative = inhibition is -0.859% in assay [11] and 15.7% in assay [19]. Besides, the Potency in [12] was > 20.6 µM and > 46 µM; in assay [18] it was > 20.6 µM and > 46 µM. For the same molecule, the molecule was classed as inactive in assay [5].

Take `CN(C)CCOc1ccccc1Cc1ccccc1`: the activity change, negative = inhibition in [11] was 16.9%. Besides, the activity, negative = inhibition in [17] (at 17.2 µM (top of the series)) was -3.49%.

With `C[C@@H](CN(C)C)CN1c2ccccc2Sc2ccccc21`, the activity change, negative = inhibition in [11] is 82.2% [activator] (active). For the same molecule, the Potency in assay [12] and in [18] was > 20.6 µM each time. In addition, the call in [5] was inactive.

On to `c1ccc(-c2ccc(C(c3ccccc3)n3ccnc3)cc2)cc1` (configuration not stated), for which, in assay [12], the Potency was > 20.6 µM.

`CCCCCCCCCCCCCCCC[N+](C)(C)CCN(Cc1ccc(OC)cc1)c1ncccn1`: the activity change, negative = inhibition in [11] is 21.6%; in [19], 8.86%. The Potency in assay [12] and in assay [18] was > 20.6 µM throughout. Besides, the call in assay [5] was inactive.

As for `CC(=O)c1ccc2c(c1)N(CCCN1CCC(CCO)CC1)c1ccccc1S2`, the activity change, negative = inhibition in assay [11] was 4.33%. Further, the Potency in [12] and in [18] was > 20.6 µM throughout. Also, in [5], the result was inactive.

Consider `C[C@]12CC[C@@H]3c4ccc(O)cc4CC[C@H]3[C@@H]1CC[C@@H]2O`, for which the Potency in assay [1] was > 92 µM; in assay [13], 25.8 µM (active); in assay [3] it was > 92 µM; in assay [4], > 92 µM. In addition, the molecule was called inactive in assay [5]. Further, the Potency entry in assay [6] and in [8] was “inactive” in each case.

In the case of `CCCCCCC[N+](CC)(CC)CCCCc1ccc(Cl)cc1`, the activity, negative = inhibition in assay [17] (at 17.2 µM (top of the series)) was -5.02%. The Potency in assay [12] and in [18] was > 20.6 µM each time. Moreover, in [5], the result was inactive.
